Measurements taken from PubChem BioAssay (Tox21).
Several values for one entry are separate records, joined by “and”; a condition that tells them apart may be missing. Equal values may be shown once. Results filed as inconclusive are left out. A call without a number means that no potency is given here. Some compounds were tested as several samples or in several runs, with calls that do not always agree. Activity calls are given as the source filed them. The call rests on the fitted dose curve; in most records, active means well fitted curve in the direction sought with a large enough effect in the repeat runs; inconclusive means weak or mixed curves; inactive means no such curve, though single readings can be large; an effect the other way counts as inactive or inconclusive.

Key:
[1] = Caspase-3/7 induction in HepG2 cells by small molecules, qHTS assay (AID 1346978); further: nearly all actives have a fitted effect of over 15% in size
Summary of the method: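 Caspase-3/7 induction was measured by Caspase-Glo 3/7 luminescence (30 min, room temperature) after a 17 hr compound exposure of wild-type HepG2 cells seeded at 2,000 per well and pre-incubated 5 hr.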

[2] = Caspase-3/7 induction in CHO-K1 cells by small molecules, qHTS cell viability counter screen (AID 1346979); further: nearly all actives have a fitted effect of over 35% in size
Summary of the method: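 CellTiter-Fluor viability check, qHTS format: wild-type CHO-K1, 16hr compound treatment, 1hr reagent incubation, fluorescence read.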

[3] = Caspase-3/7 induction in CHO-K1 cells by small molecules, qHTS assay (AID 1346980); further: nearly all actives have a fitted effect of over 15% in size
Summary of the method: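 Luminescent Caspase-Glo 3/7 read (30min, room temperature) quantified apoptosis induction. Cells were wild-type CHO-K1, treated with compound for 17hr at 37 C and 5% CO2.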

[4] = Caspase-3/7 induction in HepG2 cells by small molecules, qHTS cell viability counter screen (AID 1346981); further: series mostly up to about 92 µM; nearly all actives have a fitted effect of over 30% in size
Summary of the method: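 Viability determined by CellTiter-Fluor fluorescence in HepG2 wells also used for the luminescent Caspase-Glo 3/7 read. Compounds were present for 16 hr at 37 C, 5% CO2 before reagent addition.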

[5] = target: Nuclear receptor subfamily 1 group I member 2 (Homo sapiens) (UniProt O75469); assay: Human pregnane X receptor (PXR) small molecule agonists, qHTS assay (AID 1346982); further: nearly all actives have a fitted effect of over 35% in size; further: potency means the concentration at half of the fitted maximal effect
Nuclear receptor subfamily 1 group I member 2 (Homo sapiens), sequence (O75469 whole entry, looked up): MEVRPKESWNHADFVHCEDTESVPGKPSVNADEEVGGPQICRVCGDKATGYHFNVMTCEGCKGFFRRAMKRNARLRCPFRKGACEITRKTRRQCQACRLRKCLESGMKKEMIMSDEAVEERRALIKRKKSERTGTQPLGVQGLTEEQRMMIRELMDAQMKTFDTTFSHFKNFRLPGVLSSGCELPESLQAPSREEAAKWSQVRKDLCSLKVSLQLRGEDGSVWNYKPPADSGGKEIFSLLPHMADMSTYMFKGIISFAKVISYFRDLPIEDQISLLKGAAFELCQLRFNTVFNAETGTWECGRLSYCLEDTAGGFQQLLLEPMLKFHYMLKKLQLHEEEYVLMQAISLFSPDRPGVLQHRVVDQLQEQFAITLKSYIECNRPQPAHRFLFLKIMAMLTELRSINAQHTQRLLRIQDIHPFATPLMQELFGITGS
Summary of the method: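 Compound-induced hPXR transactivation of a CYP3A4 luciferase reporter was scored in HepG2 PXR-Luc cells over 24 hr at 37 C, 5% CO2, by luminescence.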

[6] = target: Cytochrome P450 2C9 (Homo sapiens) (UniProt P11712); assay: Cytochrome P450 Family 2 Subfamily C Member 9 (CYP2C9) small molecule antagonists: luciferase reporter qHTS assay (AID 1671198); further: nearly all actives have a fitted effect of over 50% in size; further: potency means the concentration at half of the fitted maximal effect; on activity change, negative = inhibition: series mostly up to about 120 µM
Cytochrome P450 2C9 (Homo sapiens), sequence (P11712 whole entry, looked up): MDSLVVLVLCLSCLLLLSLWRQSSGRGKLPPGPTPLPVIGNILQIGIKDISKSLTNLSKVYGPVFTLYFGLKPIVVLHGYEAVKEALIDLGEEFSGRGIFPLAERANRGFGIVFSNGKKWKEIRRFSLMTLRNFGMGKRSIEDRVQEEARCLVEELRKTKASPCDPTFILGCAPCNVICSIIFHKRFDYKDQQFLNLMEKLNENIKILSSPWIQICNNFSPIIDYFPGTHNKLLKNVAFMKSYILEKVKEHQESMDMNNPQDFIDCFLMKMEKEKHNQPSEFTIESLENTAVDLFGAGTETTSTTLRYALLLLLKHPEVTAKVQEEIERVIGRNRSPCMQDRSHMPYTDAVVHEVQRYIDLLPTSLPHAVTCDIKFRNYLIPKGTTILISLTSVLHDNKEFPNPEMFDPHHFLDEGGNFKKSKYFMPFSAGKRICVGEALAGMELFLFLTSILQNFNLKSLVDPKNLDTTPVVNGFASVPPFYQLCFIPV
Summary of the method: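 Enzyme-substrate mix preincubated with compound 10 min at room temperature; reaction started with NADPH regeneration solution, 1 h 37C. Luminescent luciferin product read after 20 min detection reagent.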

[7] = target: Voltage-gated inwardly rectifying potassium channel KCNH2 (Homo sapiens) (UniProt Q12809); assay: Human Ether-a-go-go-Related Gene (hERG) channel small molecule antagonists: fluorescence cell-based qHTS assay (AID 1671200); further: nearly all actives have a fitted effect of over 50% in size; further: potency means the concentration at half of the fitted maximal effect;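 on activity change, negative = inhibition: hERG-expressing U2OS cells given a thallium stimulus after FluxOR II dye loading; series mostly up to about 77 µM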
Voltage-gated inwardly rectifying potassium channel KCNH2 (Homo sapiens), sequence (Q12809 whole entry, looked up): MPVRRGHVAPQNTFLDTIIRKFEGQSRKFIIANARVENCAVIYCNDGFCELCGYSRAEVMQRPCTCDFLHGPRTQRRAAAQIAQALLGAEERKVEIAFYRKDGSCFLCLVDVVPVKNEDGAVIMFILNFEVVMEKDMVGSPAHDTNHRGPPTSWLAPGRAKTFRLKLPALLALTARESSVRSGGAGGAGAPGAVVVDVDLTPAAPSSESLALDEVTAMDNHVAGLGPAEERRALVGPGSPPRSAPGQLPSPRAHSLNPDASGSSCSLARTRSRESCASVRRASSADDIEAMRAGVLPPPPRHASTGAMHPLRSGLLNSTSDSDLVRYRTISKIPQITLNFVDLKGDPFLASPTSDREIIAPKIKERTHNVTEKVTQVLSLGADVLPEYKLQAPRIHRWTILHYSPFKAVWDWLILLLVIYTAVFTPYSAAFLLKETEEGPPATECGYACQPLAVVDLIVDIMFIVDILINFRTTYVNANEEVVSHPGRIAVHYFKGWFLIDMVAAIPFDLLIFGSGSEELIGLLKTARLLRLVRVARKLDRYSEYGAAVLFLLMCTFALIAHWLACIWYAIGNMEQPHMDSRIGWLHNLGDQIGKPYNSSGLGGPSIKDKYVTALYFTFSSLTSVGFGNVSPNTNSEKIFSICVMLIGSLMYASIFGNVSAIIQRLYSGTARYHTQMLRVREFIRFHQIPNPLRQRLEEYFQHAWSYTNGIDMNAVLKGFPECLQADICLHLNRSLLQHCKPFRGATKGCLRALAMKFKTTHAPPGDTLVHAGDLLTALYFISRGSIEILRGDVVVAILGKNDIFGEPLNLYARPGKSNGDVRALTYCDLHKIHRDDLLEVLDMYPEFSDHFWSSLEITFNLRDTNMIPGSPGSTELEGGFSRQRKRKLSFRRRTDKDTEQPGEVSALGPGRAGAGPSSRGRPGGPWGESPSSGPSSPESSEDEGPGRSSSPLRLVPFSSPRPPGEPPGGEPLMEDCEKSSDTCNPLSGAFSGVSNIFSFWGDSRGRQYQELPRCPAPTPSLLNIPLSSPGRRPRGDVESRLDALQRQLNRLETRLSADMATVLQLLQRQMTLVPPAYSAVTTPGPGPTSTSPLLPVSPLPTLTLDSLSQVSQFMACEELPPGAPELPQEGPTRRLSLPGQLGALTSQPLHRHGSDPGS
Summary of the method: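 Kinetic two-minute fluorescence traces, sampled at 1 s, were collected following thallium stimulus of U2OS cells (1000 per well) that had been cultured overnight at 37 C and loaded with FluxOR II.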

[8] = target: Cytochrome P450 2C19 (Homo sapiens) (UniProt P33261); assay: Cytochrome P450 Family 2 Subfamily C Member 19 (CYP2C19) small molecule antagonists: luciferase reporter qHTS assay (AID 1671197); further: nearly all actives have a fitted effect of over 65% in size; further: potency means the concentration at half of the fitted maximal effect; on activity change, negative = inhibition: series mostly up to about 120 µM
Cytochrome P450 2C19 (Homo sapiens), sequence (P33261 whole entry, looked up): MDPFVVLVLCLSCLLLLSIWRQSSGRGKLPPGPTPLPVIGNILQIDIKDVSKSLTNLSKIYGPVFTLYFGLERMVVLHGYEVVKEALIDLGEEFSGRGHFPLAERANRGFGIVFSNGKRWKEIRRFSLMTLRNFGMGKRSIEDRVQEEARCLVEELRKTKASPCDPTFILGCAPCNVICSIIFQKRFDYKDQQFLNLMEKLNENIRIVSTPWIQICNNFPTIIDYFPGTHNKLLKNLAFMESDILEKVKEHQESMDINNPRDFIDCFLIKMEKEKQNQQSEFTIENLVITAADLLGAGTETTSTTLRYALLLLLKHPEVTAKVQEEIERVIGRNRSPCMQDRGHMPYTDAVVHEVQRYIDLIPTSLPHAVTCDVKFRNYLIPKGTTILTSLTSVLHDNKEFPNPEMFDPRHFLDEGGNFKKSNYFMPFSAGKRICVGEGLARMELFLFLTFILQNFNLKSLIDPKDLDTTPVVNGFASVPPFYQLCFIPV
Summary of the method: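 P450-Glo CYP2C19 system: enzyme-substrate mix with compound 10 min at room temperature, then NADPH regeneration solution, 1 h at 37C. Proluciferin-to-luciferin conversion detected by luminescence after 20 min with detection reagent; ketoconazole as positive control.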

[9] = target: Cytochrome P450 1A2 (Homo sapiens) (UniProt P05177); assay: Cytochrome P450 Family 1 Subfamily A Member 2 (CYP1A2) small molecule antagonists: luciferase reporter qHTS assay (AID 1671199); further: nearly all actives have a fitted effect of over 50% in size; further: potency means the concentration at half of the fitted maximal effect; on activity change, negative = inhibition: series mostly up to about 120 µM
Cytochrome P450 1A2 (Homo sapiens), sequence (P05177 whole entry, looked up): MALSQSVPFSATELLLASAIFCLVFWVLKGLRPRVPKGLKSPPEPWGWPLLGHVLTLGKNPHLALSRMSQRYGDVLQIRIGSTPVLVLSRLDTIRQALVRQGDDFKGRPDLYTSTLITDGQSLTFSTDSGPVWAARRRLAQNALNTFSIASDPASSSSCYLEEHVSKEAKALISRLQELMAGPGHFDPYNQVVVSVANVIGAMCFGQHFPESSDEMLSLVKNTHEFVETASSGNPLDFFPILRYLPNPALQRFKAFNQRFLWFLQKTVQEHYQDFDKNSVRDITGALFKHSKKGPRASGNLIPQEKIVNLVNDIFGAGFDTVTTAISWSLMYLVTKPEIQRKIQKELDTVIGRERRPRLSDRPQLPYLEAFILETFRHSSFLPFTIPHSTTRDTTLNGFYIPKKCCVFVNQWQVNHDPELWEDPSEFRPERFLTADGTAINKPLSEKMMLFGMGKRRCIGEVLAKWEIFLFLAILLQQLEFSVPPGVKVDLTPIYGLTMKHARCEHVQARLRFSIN
Summary of the method: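 Enzymatic CYP1A2 assay, human, luminescent: 10 min compound–enzyme–substrate preincubation, 1 h NADPH-dependent turnover, 20 min detection step, room temperature throughout. Reduced light indicates lower CYP1A2 activity.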

[10] = target: Cytochrome P450 3A4 (Homo sapiens) (UniProt P08684); assay: Cytochrome P450 Family 3 Subfamily A Member 4 (CYP3A4) small molecule antagonists: luciferase reporter qHTS assay (AID 1671201); further: nearly all actives have a fitted effect of over 50% in size; further: potency means the concentration at half of the fitted maximal effect; on activity change, negative = inhibition: series mostly up to about 120 µM
Cytochrome P450 3A4 (Homo sapiens), sequence (P08684 whole entry, looked up): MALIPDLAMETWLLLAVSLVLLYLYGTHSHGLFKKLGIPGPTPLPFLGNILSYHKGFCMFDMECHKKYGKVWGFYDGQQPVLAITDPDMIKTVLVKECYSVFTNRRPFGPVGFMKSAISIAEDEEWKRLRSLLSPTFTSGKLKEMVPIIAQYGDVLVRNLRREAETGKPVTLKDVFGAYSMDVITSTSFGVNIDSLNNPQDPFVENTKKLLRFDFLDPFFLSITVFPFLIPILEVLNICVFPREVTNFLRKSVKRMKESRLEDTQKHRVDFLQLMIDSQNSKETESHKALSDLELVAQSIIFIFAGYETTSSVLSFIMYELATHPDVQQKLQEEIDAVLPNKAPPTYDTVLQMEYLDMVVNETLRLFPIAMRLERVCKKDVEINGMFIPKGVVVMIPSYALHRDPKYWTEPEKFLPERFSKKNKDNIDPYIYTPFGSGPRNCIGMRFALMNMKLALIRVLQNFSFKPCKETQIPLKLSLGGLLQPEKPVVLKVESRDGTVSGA
Summary of the method: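 Proluciferin-to-luciferin conversion by CYP3A4, NADPH-regenerated, 1 h RT; luminescence read as RLU. Ketoconazole as control.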

[11] = target: Cytochrome P450 2D6 (Homo sapiens) (UniProt P10635); assay: Cytochrome P450 Family 2 Subfamily D Member 6 (CYP2D6) small molecule antagonists: luciferase reporter qHTS assay (AID 1671196); further: nearly all actives have a fitted effect of over 50% in size; further: potency means the concentration at half of the fitted maximal effect; on activity change, negative = inhibition: series mostly up to about 120 µM
Cytochrome P450 2D6 (Homo sapiens), sequence (P10635 whole entry, looked up): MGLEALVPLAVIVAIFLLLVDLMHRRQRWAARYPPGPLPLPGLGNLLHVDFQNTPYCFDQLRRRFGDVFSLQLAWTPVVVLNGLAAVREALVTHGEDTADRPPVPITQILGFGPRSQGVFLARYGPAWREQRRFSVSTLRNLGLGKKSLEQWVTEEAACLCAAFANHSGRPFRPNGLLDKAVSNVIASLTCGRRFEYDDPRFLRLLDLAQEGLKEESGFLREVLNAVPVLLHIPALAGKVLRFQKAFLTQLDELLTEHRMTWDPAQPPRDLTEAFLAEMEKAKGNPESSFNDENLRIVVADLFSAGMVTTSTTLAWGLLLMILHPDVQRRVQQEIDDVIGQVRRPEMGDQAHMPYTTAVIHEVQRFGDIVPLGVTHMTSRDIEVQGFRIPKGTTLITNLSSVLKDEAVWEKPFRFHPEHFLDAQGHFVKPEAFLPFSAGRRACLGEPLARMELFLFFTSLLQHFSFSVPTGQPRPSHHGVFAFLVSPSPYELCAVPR
Summary of the method: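 Each well received CYP2D6 with its proluciferin substrate and chemical, sat 10 min, then got NADPH regeneration solution for 1 h at room temperature. Luminescence in RLU served as the activity measure.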

[12] = target: Nuclear receptor subfamily 1 group I member 2 (Rattus norvegicus) (UniProt Q9R1A7); assay: Rat pregnane X receptor (rPXR) activation by small molecules, qHTS assay (AID 1346983); settings: rPXR luciferase reporter cells, One-Glo luminescence, 24 h; stronger effect = higher value; further: nearly all actives have a fitted effect of over 20% in size
Nuclear receptor subfamily 1 group I member 2 (Rattus norvegicus), sequence (Q9R1A7 whole entry, looked up): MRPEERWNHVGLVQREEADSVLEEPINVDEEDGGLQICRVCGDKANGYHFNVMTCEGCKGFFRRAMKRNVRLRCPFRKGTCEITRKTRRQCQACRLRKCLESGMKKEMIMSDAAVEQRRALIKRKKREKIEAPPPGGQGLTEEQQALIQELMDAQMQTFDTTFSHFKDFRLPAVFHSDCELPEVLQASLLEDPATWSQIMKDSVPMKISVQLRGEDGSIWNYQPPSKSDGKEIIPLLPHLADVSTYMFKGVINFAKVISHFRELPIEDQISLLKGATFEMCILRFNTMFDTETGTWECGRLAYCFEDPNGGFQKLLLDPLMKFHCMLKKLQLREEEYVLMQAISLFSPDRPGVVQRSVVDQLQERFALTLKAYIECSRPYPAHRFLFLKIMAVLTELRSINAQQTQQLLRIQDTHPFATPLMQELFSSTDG
Summary of the method: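 Luminescent readout (One-Glo luciferase, 30 min room temperature) followed 24 hr compound treatment at 37 C of rPXR cells plated 2,000 per well and preincubated 5hr; qHTS format with compounds delivered in DMSO.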

[13] = target: Nuclear receptor subfamily 1 group I member 2 (Homo sapiens) (UniProt O75469); assay: Human pregnane X receptor (PXR) activation by small molecules, qHTS assay (AID 1346985); further: nearly all actives have a fitted effect of over 40% in size; further: potency means the concentration at half of the fitted maximal effect
Summary of the method: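 DPX-2 cells (HepG2 co-transfected with a PXR response element and a CYP3A4-promoter luciferase construct) were seeded at 2,000 per well, rested 5 hr at 37C, then exposed to DMSO-dissolved compounds for 24 hr. Activation was read as luciferase luminescence.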

[14] = target: Nuclear receptor subfamily 1 group I member 2 (Homo sapiens) (UniProt O75469); assay: CYP3A4 induction through human pregnane X receptor (PXR) by small molecules, qHTS assay (AID 1346984); further: nearly all actives have a fitted effect of over 40% in size
Summary of the method: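 Readings come from a luciferase reporter: DPX-2 cells, which are HepG2 cotransfected with PXR and a CYP3A4-promoter construct, were exposed to test compounds for 24 h at 37C before One-Glo detection.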

NS(=O)(=O)c1cc2c(cc1Cl)NC(C1CC3C=CC1C3)NS2(=O)=O (stereo not drawn)
Potency [1]: inactive | Potency [2]: inactive | outcome [3]: inactive | Potency [4]: inactive | Potency [5]: inactive | Potency [6]: 12.3 µM (active) | Potency [7]: inactive

CC(=O)OC/C=C(\C)CC/C=C(\C)CCC=C(C)C
Potency [1]: inactive | Potency [2]: inactive | outcome [3]: inactive | Potency [4]: inactive | Potency [5]: 61.1 µM (active) and inactive | Potency [8]: 20 µM (active) and 71 µM (active) | Potency [6]: 35.6 µM (active) | Potency [9]: inactive | Potency [7]: inactive | Potency [10]: 10 µM (active)

CCCCOCCOCCOCCCC
Potency [1]: inactive | Potency [2]: inactive | outcome [3]: inactive | Potency [4]: inactive | Potency [11]: inactive | Potency [8]: inactive | Potency [6]: inactive | Potency [9]: inactive | Potency [7]: inactive | Potency [10]: inactive

CC/C=C\CCOC(C)=O
Potency [1]: inactive | Potency [2]: inactive | outcome [3]: inactive | Potency [4]: inactive | Potency [5]: inactive | Potency [8]: inactive | Potency [6]: inactive | Potency [9]: inactive | Potency [7]: inactive | Potency [10]: inactive

COc1cc(C(=O)N2CCCCCCC2)cc(OC)c1OC
Potency [1]: inactive | Potency [2]: inactive | outcome [3]: inactive | Potency [4]: inactive | max activation [12]: -0.931% (inactive) | Potency [13]: 15.8 µM (active) | Potency [11]: inactive | Potency [8]: 21.9 µM (active) | Potency [6]: inactive | Potency [9]: inactive | Potency [7]: inactive

CCCC(=O)O[C@]1(C(=O)CO)CC[C@H]2[C@@H]3CCC4=CC(=O)CC[C@]4(C)[C@H]3[C@@H](O)C[C@@]21C
Potency [1]: inactive | Potency [2]: inactive | outcome [3]: inactive | Potency [4]: inactive | max activation [12]: 8.95% (inactive) | Potency [14]: inactive | Potency [13]: inactive | Potency [11]: inactive | Potency [8]: inactive | Potency [6]: inactive | Potency [9]: inactive | Potency [7]: inactive

C1CN(CCOCCN2CCOCC2)CCO1
Potency [1]: inactive | Potency [2]: inactive | outcome [3]: inactive | Potency [5]: inactive | Potency [11]: inactive | Potency [8]: inactive | Potency [6]: inactive | Potency [9]: inactive | Potency [7]: inactive | Potency [10]: inactive

Cc1[nH]c(=O)c(C#N)cc1-c1ccc2nccn2c1
Potency [1]: inactive | Potency [2]: inactive | outcome [3]: inactive | Potency [5]: inactive | max activation [12]: 0.264% (inactive) | Potency [14]: inactive | Potency [13]: inactive | Potency [11]: inactive | Potency [8]: inactive | Potency [6]: inactive | Potency [9]: inactive | Potency [7]: inactive | Potency [10]: inactive

c1cnc(N2CCN(Cc3ccc4c(c3)OCO4)CC2)nc1
Potency [1]: inactive | Potency [2]: inactive | outcome [3]: inactive | Potency [5]: inactive | Potency [11]: 1.23 µM (active) | Potency [8]: 3.47 µM (active) | Potency [6]: 15.5 µM (active) | Potency [9]: 4.07 µM (active) | Potency [7]: inactive

CCOC(=O)CC(C)=O
Potency [1]: inactive | Potency [2]: inactive | outcome [3]: inactive | Potency [4]: inactive | Potency [7]: inactive

CCCCCOC(=O)CCCCC
Potency [1]: inactive | Potency [2]: inactive | outcome [3]: inactive | Potency [4]: inactive | Potency [11]: inactive | Potency [8]: inactive | Potency [6]: inactive | Potency [9]: inactive | Potency [7]: inactive | Potency [10]: inactive

O=C1CCCN1C1CCCCC1
Potency [1]: inactive | Potency [2]: inactive | outcome [3]: inactive | Potency [4]: inactive | Potency [11]: 35.6 µM (active) | Potency [6]: inactive | Potency [7]: inactive | Potency [10]: inactive

Nc1ccc(S(=O)(=O)Nc2ccnn2-c2ccccc2)cc1
caspase activation [1]: 0.58% [at 19 µM] (inactive) | Potency [2]: inactive | caspase-3/7 activation [3]: 1.89% [at 19 µM] (inactive) | activation [5]: -6.08% [at 19 µM] (inactive) | max activation [12]: 8.45% (inactive) | Potency [14]: inactive | Potency [13]: inactive | activity change, negative = inhibition [11]: 0.38% [at 23.6 µM] (inactive) | Potency [8]: inactive | Potency [9]: inactive | activity change, negative = inhibition [7]: 4.06% [at 15.8 µM] (inactive)

Cc1ccc(C#N)cc1
Potency [1]: inactive | Potency [2]: inactive | outcome [3]: inactive | Potency [4]: inactive | Potency [11]: inactive | Potency [8]: 34.4 µM (active) | Potency [9]: inactive | Potency [7]: inactive | Potency [10]: inactive

O=C1CC2CC1C1CCCC21 (stereo not drawn)
Potency [1]: inactive | Potency [2]: inactive | outcome [3]: inactive | Potency [4]: inactive | Potency [11]: inactive | Potency [8]: inactive | Potency [6]: inactive | Potency [7]: inactive | Potency [10]: inactive

CCCCCCCCCCCC
Potency [1]: inactive | Potency [2]: inactive | outcome [3]: inactive | Potency [4]: inactive | Potency [11]: inactive | Potency [8]: inactive | Potency [6]: inactive | Potency [9]: inactive | Potency [7]: inactive | Potency [10]: inactive

CC(C)NCCCC1(C(N)=O)c2ccccc2-c2ccccc21
Potency [1]: inactive | Potency [2]: inactive | outcome [3]: inactive | Potency [4]: inactive | Potency [11]: 2.45 µM (active) | Potency [8]: inactive | Potency [9]: inactive | Potency [7]: inactive

CC(C)NCC(O)c1ccc(NS(C)(=O)=O)cc1 (stereo not drawn)
Potency [1]: inactive | Potency [2]: inactive | outcome [3]: inactive | Potency [5]: inactive | max activation [12]: -1.64% (inactive) | Potency [14]: inactive | Potency [13]: inactive | Potency [11]: 36 µM (active) | Potency [8]: inactive | Potency [6]: inactive | Potency [9]: inactive | Potency [7]: 22.1 µM (active) | Potency [10]: inactive

CCCCC/C=C\CCC=O
Potency [1]: inactive | Potency [2]: inactive | outcome [3]: inactive | Potency [4]: inactive | Potency [11]: inactive | Potency [8]: 63.3 µM (active) | Potency [7]: inactive | Potency [10]: inactive

CC(C)(C)c1nnc(NS(=O)(=O)c2ccccc2)s1
Potency [1]: inactive | Potency [2]: inactive | outcome [3]: inactive | Potency [4]: inactive | Potency [11]: inactive | Potency [8]: inactive | Potency [6]: 27.5 µM (active) | Potency [9]: inactive | Potency [7]: inactive | Potency [10]: inactive

NCCc1cnc[nH]1
Potency [1]: inactive | Potency [2]: inactive | outcome [3]: inactive | Potency [4]: inactive | Potency [7]: inactive

O=S(O)CO
Potency [1]: inactive | Potency [2]: inactive | outcome [3]: inactive | Potency [5]: inactive | Potency [11]: inactive | Potency [8]: inactive | Potency [6]: inactive | Potency [9]: inactive | Potency [7]: inactive | Potency [10]: inactive

Brc1c(NC2=NCCN2)ccc2nccnc12
Potency [1]: inactive | Potency [2]: inactive | outcome [3]: inactive | Potency [4]: inactive | Potency [7]: inactive
